Only some compounds are listed: those with a hit (about 11% of all), similar ones and a draw of the others.
ALOX12 inhib = qHTS Assay for Inhibitors of 12-hLO (12-human lipoxygenase) | Polyunsaturated fatty acid lipoxygenase ALOX12 (Homo sapiens), P18054 | purified 12-hLO, xylenol orange hydroperoxide absorbance | Potency, µM (doses to about 57.1 µM), without a hit: at the top dose activity change, negative = inhibition, hits mostly inhibitors | 150,000 compounds, 0.12% hits; active = well fitted curve in the direction sought with a large enough effect; inconclusive = small, poorly fitted or top-dose-only effect, or another doubt; inactive = no such curve, though single readings can be large; an effect the other way counts as inactive or inconclusive; note: potency is the fitted concentration of half-maximal effect; nearly all actives have a fitted effect of over 55% in size
Target sequence (P18054 whole entry, looked up): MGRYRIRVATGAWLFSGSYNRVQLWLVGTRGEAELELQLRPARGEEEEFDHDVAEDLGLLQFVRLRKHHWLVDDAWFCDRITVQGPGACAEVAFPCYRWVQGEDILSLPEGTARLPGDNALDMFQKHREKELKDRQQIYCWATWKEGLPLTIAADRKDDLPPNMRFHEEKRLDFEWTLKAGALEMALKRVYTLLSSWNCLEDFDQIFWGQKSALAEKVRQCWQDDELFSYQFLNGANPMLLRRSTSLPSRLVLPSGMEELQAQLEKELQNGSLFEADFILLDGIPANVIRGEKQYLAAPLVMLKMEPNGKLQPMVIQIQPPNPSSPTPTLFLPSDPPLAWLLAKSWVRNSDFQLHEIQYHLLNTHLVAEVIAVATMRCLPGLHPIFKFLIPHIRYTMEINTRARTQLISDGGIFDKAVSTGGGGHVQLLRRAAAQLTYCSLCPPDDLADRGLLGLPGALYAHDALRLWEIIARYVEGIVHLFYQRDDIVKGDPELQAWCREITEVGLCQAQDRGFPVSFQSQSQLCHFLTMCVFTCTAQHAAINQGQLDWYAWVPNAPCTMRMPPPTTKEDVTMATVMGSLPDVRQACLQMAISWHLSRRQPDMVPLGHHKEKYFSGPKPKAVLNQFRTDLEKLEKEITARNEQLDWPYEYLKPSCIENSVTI
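Xylenol orange chromogenic assay: hydroperoxide from 12hLO oxidises Fe(II), giving red-shifted Fe(III)-XO absorbance. Conditions: 150 nM enzyme, 40 uM arachidonic acid, 25 mM Hepes pH 7.0, 0.01% Triton X-100, 30 min, room temperature.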
IMPase Li cell = qHTS Assay for Identifying the Cell-Membrane Permeable IMPase Inhibitors: Potentiation with Lithium | CHO-M1 cells, IP1 TR-FRET (IP-One), carbachol + lithium | Potency, µM (highest dose often 59.4 µM), without a hit: at the highest dose activity, negative = IMPase inhibition, actives largely listed as inhibitors | 210,000 compounds, 0.35% hits; active = well fitted curve in the direction sought with a large enough effect; inconclusive = small, poorly fitted or top-dose-only effect, or another doubt; inactive = no such curve, though single readings can be large; an effect the other way counts as inactive or inconclusive;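 note: IP1 builds up when IMPase is blocked and the TR-FRET signal falls; potency is the fitted concentration of half-maximal effect; plate controls were basal vehicle for no effect and high inhibitor control for full effect; nearly all actives have a fitted effect of over 50% in size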
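CHO-M1, 2000 cells/well, 16–30 h culture; cpd + low Li+, 30 min 37C; lysis with d2-IP1/Eu-anti-IP1 Ab, 10 min RT; TR-FRET 665/620 ratio and 620 channel; AC50 via Hill.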
ALDH1A1 block = qHTS Assay for Inhibitors of Aldehyde Dehydrogenase 1 (ALDH1A1) | 220,000 compounds, 7.3% hits | Purified ALDH1A1, NADH fluorescence, propionaldehyde substrate | Potency, µM (series often up to 75.3 µM), for the others: top-dose activity, negative = inhibition, actives largely listed as inhibitors;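 note: potency is the fitted concentration of half-maximal effect; plate controls were no enzyme wells and a reference inhibitor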
HPGD inh = qHTS Assay for Inhibitors of HPGD (15-Hydroxyprostaglandin Dehydrogenase). 15-hydroxyprostaglandin dehydrogenase [NAD(+)] (Homo sapiens), P15428. AID 894, 2007. Potency, µM, for the others: top-dose activity change, negative = inhibition, actives largely listed as inhibitors. 150,000 compounds, 4.3% hits. purified HPGD, NADH fluorescence kinetic, PGE2 substrate; note: potency is the fitted concentration of half-maximal effect
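NADH formation kinetics: reaction with 30 uM PGE2 and 1 mM NAD+ (final), 20 nM enzyme, Tris-HCl pH 8 with Tween 20, after 15 min compound preincubation at room temperature. Fluorescence change, last versus first of five reads.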
IMPase cell inh = qHTS Assay for Identifying the Cell-Membrane Permeable IMPase Inhibitors; Inositol monophosphatase 1 (Rattus norvegicus), P97697; CHO-M1 cells, IP1 accumulation, HTRF TR-FRET ratio; inhibition (IP1 accumulation), % at 46.1 µM; 120,000 tested, under 10 active; AID 901, 2007; active = well fitted curve in the direction sought with a large enough effect in the signal ratio, not every such curve was filed as active; inconclusive = small, poorly fitted or top-dose-only effect, or a change in a side signal; inactive = no such curve, though single readings can be large or run the other way; the % refers to the signal ratio;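 note: cells stimulated with carbachol in lithium chloride buffer; plate controls were DMSO basal wells for no effect and reference inhibitor wells for full effect; higher means more IMPase inhibition seen as more IP1 and lower FRET ratio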
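CHO-M1, 2000 cells/well, cultured 16–30 h; cpd up to 46 uM; carbachol (50 uM solution, stimulation buffer w/ 50 mM LiCl, pH 7.4), 30 min 37C; IP-One TR-FRET, 10 min RT; Ex 320/Em 665, 620; Hill-fit AC50.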
PNC assembly inh = High Content Assay for Compounds that inhibit the Assembly of the Perinucleolar Compartment; PC3M PTB-GFP, PNC prevalence imaging, 16 h; hits give low values; activity change (PNC), negative = inhibition, % at 10 µM; 140,000 compounds, 3.1% hits; AID 2417, 2010;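 active = readout at or below -70, meaning at least 70% loss of cells showing the perinucleolar compartment, a nuclear body marking cancer cells; inconclusive = readout between -30 and a set limit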;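 note: plate controls were DMSO wells for no effect and camptothecin positive control wells for full effect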
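PC3M cells stably expressing PTB-GFP, 750–1000 cells/well, treated 16 h at 37 °C with compound (23 nl of library stock), in duplicate. After paraformaldehyde fixation and Hoechst stain, imaged at 20x; PNC prevalence scored by image analysis.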
Starred values were filed as active, the others as inactive; [ ] = dose if it differs, or a comment. Unless noted, calls come from the whole dose curve; as a rule, active = well fitted inhibition curve with a large enough effect (not every such curve was filed as active); inconclusive = small, poorly fitted or top-dose-only effect, or another doubt; inactive = no such curve, though single readings can be large or run the other way. Unless noted, % is set by controls: 0 for no effect and ±100 for the full control effect.

What do the screens show for `Cc1cc(C)c2c(C)c(C(=O)NCc3ccncc3)oc2c1`?
ALOX12 inhib: 5%; IMPase Li cell: 2%; ALDH1A1 block: 1%; HPGD inh: -24%; IMPase cell inh: -4; PNC assembly inh: -100*

How did CC1(c2ccccc2)CC(C)(C)N(C(=O)c2cccc(Cl)c2)c2ccccc21 (stereo not given) do in these assays?
IMPase cell inh: -3

What do the screens show for `CCOC(=O)c1c(NC(=O)CC(C)C)sc(C(C)=O)c1C`?
ALOX12 inhib: -1%; IMPase Li cell: 7%; ALDH1A1 block: inconclusive; HPGD inh: -15%; IMPase cell inh: 6; PNC assembly inh: -100*

Results for Cc1cc(C)c(S(=O)(=O)OC[C@H]2C=CC[C@@H](CCC[C@H]3O[C@H](C(=O)OC(C)C)CC[C@@H]3C)O2)c(C)c1 ?
IMPase Li cell: 18%; ALDH1A1 block: -14%; HPGD inh: -3%

What do the screens show for `O=C(c1ccco1)N(Cc1ccc([N+](=O)[O-])cc1)c1ccc(Cl)cc1`?
ALOX12 inhib: 3%; IMPase Li cell: 16%[38.3 µM]; ALDH1A1 block: inconclusive; HPGD inh: -10%; IMPase cell inh: 18; PNC assembly inh: 1

How did CC(C)c1ccc(C2CC(=O)N3CN(Cc4ccco4)CSC3=C2C#N)cc1 (stereo not given) do in these assays?
ALOX12 inhib: inconclusive; IMPase Li cell: -4%[38.3 µM]; ALDH1A1 block: 14µM*; HPGD inh: 16µM*; IMPase cell inh: -5; PNC assembly inh: -16

Results for COc1ccc(C(=O)N2CCC3(CCCN(Cc4ccncc4)C3)CC2)cc1 ?
ALOX12 inhib: 3%; IMPase Li cell: 14%; ALDH1A1 block: -5%; HPGD inh: -1%

Results for COc1ccc(N2CCc3c(C)nc4c(OC)cccc4c32)cc1 ?
IMPase Li cell: 29%; ALDH1A1 block: 28µM*

Results for O=C(Nc1cc(S(=O)(=O)Nc2ccc(Cl)cc2)ccc1N1CCCCC1)c1ccc(F)cc1Cl ?
ALOX12 inhib: -7%; IMPase Li cell: 3%; ALDH1A1 block: 32µM*; HPGD inh: inconclusive; PNC assembly inh: inconclusive

How did O=C(Nc1nc2ccccc2s1)c1ccc(N2CCCCC2)c([N+](=O)[O-])c1 do in these assays?
ALOX12 inhib: -3%; IMPase Li cell: 8%; ALDH1A1 block: 11µM*; HPGD inh: -6%; PNC assembly inh: 80

Results for COc1ccc(/C=C(\C#N)C(=O)NCC2CCCO2)cc1OC (stereo not given) ?
ALOX12 inhib: -5%; IMPase Li cell: 2%[38.3 µM]; ALDH1A1 block: inconclusive; HPGD inh: 22µM*; IMPase cell inh: -3; PNC assembly inh: inconclusive

Results for COc1cccc(Nc2ncc3nc(-c4cn(C)c5ccccc45)c(=O)n(C[C@H]4CCCO4)c3n2)c1 ?
IMPase Li cell: 9%; ALDH1A1 block: 9%

Results for CCN(CC)S(=O)(=O)c1cccc(S(=O)(=O)N2CCCCC2)c1 ?
ALOX12 inhib: 8%; IMPase Li cell: 59%[38.3 µM]; ALDH1A1 block: 3.5µM*; HPGD inh: -1%; IMPase cell inh: 16; PNC assembly inh: inconclusive

Results for CCC[C@H]1C[C@H](C(=O)N[C@H]([C@@H]2O[C@H](SC)[C@@H](O)[C@H](O)[C@@H]2O)[C@H](C)O)N(C)C1 ?
ALOX12 inhib: -3%[25.6 µM]; IMPase Li cell: 7%; ALDH1A1 block: 2%[20.9 µM]; HPGD inh: 5%; IMPase cell inh: 0[20.6 µM]

How did CCCC(=O)NC(=S)Nc1ccc(N2CCOCC2)c(Cl)c1 do in these assays?
ALOX12 inhib: -12%; IMPase Li cell: 10%; ALDH1A1 block: 0%; HPGD inh: -20%; PNC assembly inh: -25

Results for O=C(Nc1ccccc1)N1CCCC2(CCN(C(=O)c3csnn3)CC2)C1 ?
ALOX12 inhib: 4%; IMPase Li cell: 1%; ALDH1A1 block: 2%; HPGD inh: 0%

How did Cc1ccc(O)c(NC(=O)CCSc2nc(-c3ccco3)cc(C(F)(F)F)n2)c1 do in these assays?
IMPase cell inh: 4

How did CC1=NN(c2ccccc2)C(=O)/C1=C/c1cccs1 do in these assays?
ALOX12 inhib: 0%; IMPase Li cell: 11%; ALDH1A1 block: 14µM*; HPGD inh: 32µM*; PNC assembly inh: inconclusive

Results for CCOC(=O)C1CCCN(C(=O)c2ccc(OC)c([N+](=O)[O-])c2)C1 (stereo not given) ?
ALOX12 inhib: -1%; IMPase Li cell: 13%; ALDH1A1 block: 4.5µM*; HPGD inh: -5%; PNC assembly inh: -95*

How did Cc1ccc(C2C(C(=O)c3cc4ccccc4o3)=C(O)C(=O)N2CCN2CCOCC2)o1 (stereo not given) do in these assays?
ALOX12 inhib: -4%; IMPase Li cell: -13%[38.3 µM]; ALDH1A1 block: 14µM*; HPGD inh: -24%; IMPase cell inh: -1[1.84 µM]; PNC assembly inh: -5

What do the screens show for `CC1(C)OC(c2ccccc2)=C/C(=C/C=Nc2ccccc2)O1`?
ALOX12 inhib: -5%; IMPase Li cell: 5%; ALDH1A1 block: 4.5µM*; HPGD inh: -13%; IMPase cell inh: inconclusive; PNC assembly inh: -24

What do the screens show for `O=C(COC(=O)c1ccc(O)cc1)NCCCc1ccccc1`?
IMPase Li cell: 4%; ALDH1A1 block: 0%

How did COCCNCC(=O)Nc1ccc(OC(F)(F)F)cc1 do in these assays?
IMPase Li cell: 1%; ALDH1A1 block: -5%

Results for Cc1cccc(CCn2c(=O)c3ccccc3n(Cc3cccc(F)c3)c2=O)c1 ?
IMPase cell inh: -2

Results for CSc1nc(N(C)NC(=O)c2ccc(Cl)cc2)c2ccccc2n1 ?
ALOX12 inhib: 0%; IMPase Li cell: 1%; ALDH1A1 block: 12%; HPGD inh: 4%; IMPase cell inh: 14; PNC assembly inh: -97*

How did CC(C)C1=CC2=CC[C@@H]3[C@@](C)(C(=O)O)CCC[C@]3(C)C2CC1 (stereo not given in full) do in these assays?
ALOX12 inhib: -5%; IMPase Li cell: 8%; ALDH1A1 block: inconclusive; HPGD inh: -10%; IMPase cell inh: 1

How did O=c1[nH]c(CN2CCc3ccccc32)nc2scc(-c3cccs3)c12 do in these assays?
ALOX12 inhib: -21%; IMPase Li cell: -16%[38.3 µM]; ALDH1A1 block: 25µM*; HPGD inh: -27%; IMPase cell inh: -2; PNC assembly inh: inconclusive

Compound activity from PubChem.
